Only some compounds are listed: those with a hit (about 10% of all), similar ones and a draw of the others.
ALOX12 inhib: 12-hLO (ALOX12) enzyme inhibition; P18054; purified 12-hLO, xylenol orange hydroperoxide absorbance; Potency, µM (highest dose often 57.1 µM), for the others: top-dose activity change, negative = inhibition, usual class: inhibitors; 0.12% of 150,000 active; note: potency is the fitted concentration of half-maximal effect; nearly all actives have a fitted effect of over 55% in size
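Lipoxygenase turnover measured by absorbance at 573 and 405 nm after Fe-XO development. Human 12hLO 150 nM, arachidonate 40 uM, pH 7.0 Hepes buffer with detergent; 15 min compound preincubation, 30 min reaction.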
HPGD block: HPGD (human) dehydrogenase inhibition. P15428. purified HPGD, NADH fluorescence kinetic, PGE2 substrate. Potency, µM, for the others: at the top dose activity change, negative = inhibition, usual class: inhibitors. 4.3% of 150,000 active. AID 894; active = well fitted inhibition curve with a large enough effect, not every such curve was filed as active; inconclusive = small, poorly fitted or top-dose-only effect, or another doubt; inactive = no such curve, though single readings can be large or run the other way; note: potency is the fitted concentration of half-maximal effect
Target sequence (P15428 whole entry, looked up): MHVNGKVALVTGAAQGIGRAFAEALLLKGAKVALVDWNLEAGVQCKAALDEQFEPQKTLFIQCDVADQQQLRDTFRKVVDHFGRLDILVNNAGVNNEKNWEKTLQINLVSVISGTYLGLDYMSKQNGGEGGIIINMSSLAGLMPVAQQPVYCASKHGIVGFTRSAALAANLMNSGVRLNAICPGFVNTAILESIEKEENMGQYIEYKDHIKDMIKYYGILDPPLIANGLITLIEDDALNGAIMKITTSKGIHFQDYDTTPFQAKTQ
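20 nM HPGD preincubated 15 min at room temperature with compound in 50 mM Tris-HCl pH 8, 0.01% Tween 20. Started with 1 mM NAD+ and 30 uM prostaglandin E2; NADH fluorescence (360/450 nm) read 5 times over 30-s intervals, last minus first.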
ALDH1A1 block: inhibitors of human aldehyde dehydrogenase 1A1 | P00352 | 7.3% of 220,000 active | Potency, µM (titrated, usually from 75.3 µM), for the others: at the top dose activity, negative = inhibition, actives largely listed as inhibitors | Purified ALDH1A1, NADH fluorescence, propionaldehyde substrate; active = well fitted inhibition curve with a large enough effect, not every such curve was filed as active; inconclusive = small, poorly fitted or top-dose-only effect, or another doubt; inactive = no such curve, though single readings can be large or run the other way;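 note: potency is the fitted concentration of half-maximal effect; plate controls were no enzyme wells and a reference inhibitor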
aGal spleen mod: inhibits or activates alpha-galactosidase in human spleen homogenate; AID 2107; P06280; 0.008% of 240,000 active; human spleen homogenate, 4MU-alpha-Gal fluorescence, 40 min; Potency, µM (series often up to 80 µM), inactives show at the highest dose activity change, negative = inhibition, actives largely listed as inhibitors;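 note: potency is the fitted concentration of half-maximal effect; 0% = enzyme with vehicle and -100% = no enzyme basal signal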
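qHTS titration in buffer at pH 5.0. Alpha-galactosidase activity in spleen homogenate was measured via 4-methylumbelliferone release from 1 mM fluorogenic substrate after 40 min at 37C and a pH 10 stop. AC50 came from Hill fits of control-normalized data.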
PNC inhibitor: inhibitors of perinucleolar compartment assembly; PC3M PTB-GFP, PNC prevalence imaging, 16 h; hits give low values; activity change (PNC), negative = inhibition, % at 10 µM; 3.1% of 140,000 active; AID 2417;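 active = readout at or below -70, meaning at least 70% loss of cells showing the perinucleolar compartment, a nuclear body marking cancer cells; inconclusive = readout between -30 and a set limit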;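 note: plate controls were DMSO wells for no effect and camptothecin positive control wells for full effect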
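Compounds are pinned in duplicate onto adhered PC3M cells stably expressing GFP-tagged PTB and incubated 16 h at 37 C. Cells are then fixed, nuclei stained with Hoechst, and PNC-positive cells counted.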
GLA inh pH 4.5: alpha-galactosidase A (human) inhibition, pH 4.5. P06280. activity change, negative = inhibition, % at 105 µM. purified enzyme, 4-MU-alpha-Gal fluorescence, pH 4.5. 230,000 tested, under 10 active. AID 1467;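 note: 0% = full activity with enzyme and -100% = basal without enzyme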
Target sequence (P06280 whole entry, looked up): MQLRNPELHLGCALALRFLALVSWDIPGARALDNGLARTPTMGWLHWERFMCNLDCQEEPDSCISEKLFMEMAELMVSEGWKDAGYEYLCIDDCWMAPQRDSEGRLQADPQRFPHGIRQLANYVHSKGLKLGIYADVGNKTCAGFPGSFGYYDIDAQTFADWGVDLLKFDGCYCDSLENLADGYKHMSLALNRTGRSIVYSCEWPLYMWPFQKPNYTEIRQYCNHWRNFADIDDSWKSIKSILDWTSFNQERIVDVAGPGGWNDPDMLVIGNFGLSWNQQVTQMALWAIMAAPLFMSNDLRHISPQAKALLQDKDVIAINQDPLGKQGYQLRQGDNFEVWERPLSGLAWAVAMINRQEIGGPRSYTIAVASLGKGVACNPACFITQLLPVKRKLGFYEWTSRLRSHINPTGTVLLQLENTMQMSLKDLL
An asterisk follows results filed as active; ? = inconclusive; / = no result given; [ ] = remark or other dose. Unless noted, calls come from the whole dose curve; as a rule, active = well fitted curve in the direction sought with a large enough effect; inconclusive = small, poorly fitted or top-dose-only effect, or another doubt; inactive = no such curve, though single readings can be large; an effect the other way counts as inactive or inconclusive. Unless noted, % is set by controls: 0 for no effect and ±100 for the full control effect.

SMILES	ALOX12 inhib	HPGD block	ALDH1A1 block	aGal spleen mod	PNC inhibitor	GLA inh pH 4.5
N[C@@H](CC(=O)O)C(=O)O	-3%	-2%	?	-5%	/	-4
O=[N+]([O-])c1ccc(N=Cc2ccc(Br)c([N+](=O)[O-])c2)cc1	3%	-17%	7.9µM*	-24%	15	-20
CCc1cccc(CC)c1-n1c(SCC(=O)c2c(N)n(C)c(=O)n(C)c2=O)nnc1-c1cccnc1	1%	-12%	-3%	1%	-134*	5
Cc1ccc(C(=O)N/N=C(\CC(C)C)c2ccccc2)cc1	1%	-15%	-10%	0%	-105*	4
COCCn1c(=O)c(C)nc2cnc(Oc3ccc(OC)cc3)nc21	/	/	-12%	-10%	/	/
O=c1c(-c2cccs2)nc2cnc(N3CCOCC3)nc2n1-c1ccccc1	/	/	?	3%	/	/
O=C(NC(=S)Nc1ccc2c(c1)C(=O)c1ccccc1C2=O)c1ccc(F)cc1	2%	-15%	11µM*	2%	22	4
Cc1ccc(/C=C/C(=O)N2CC(=O)Nc3ccccc32)o1	/	/	20µM*	-13%	/	-1
C=CCSc1nc2c(c(=O)[nH]c(=O)n2C)n1C(C)C	-5%	18µM*	3.2µM*	-13%	-8	-7
Cc1ccc2cc(C3CC(c4ccco4)=NN3S(C)(=O)=O)c(Cl)nc2c1 (centres undefined)	/	/	18µM*	3%	/	-24
COc1ccccc1C(c1nnnn1C(C)(C)C)N1CCN(C(=O)c2ccco2)CC1 (centres undefined)	-2%	2%	25µM*	1%	-12	-5
Cc1ccc(NC(=O)CCNS(=O)(=O)c2cccc3nonc23)cc1	-6%	-1%	?	?	24	-3
O=[N+]([O-])c1cc2c(cc1/C=N/n1c(-c3ccccc3)n[nH]c1=S)OCO2	-10%	3.2µM*	13µM*	-14%	?	2
COc1ccc(NC(=O)N2CCCC3(CCN(C(=O)c4ccncc4)CC3)C2)cc1	-4%	-25%	?	-4%	/	/
Cc1ccc(C(NC(=O)NCCCN2CCOCC2)=C(Cl)Cl)cc1F	3%	-14%	0.4µM*	5%	-3	-1
COC(=O)CC1C(=O)NCCN1C(=O)CSc1nnc(Nc2ccc(C)cc2)s1 (centres undefined)	4%	-11%	-4%	7%	-28	9
COc1ccccc1OCc1nc(C#N)c(NCCCn2ccnc2)o1	/	/	5%	-4%	/	1
CCCCCCCCCCCCC(=O)N1CCCC[C@H]1CNC(=O)[C@@H](N)CCCCN	7%	-4%	-3%	13%	/	4
COc1ncc2ncc(=O)n(Cc3ccc(F)cc3)c2n1	0%	-30%	13%	0%	/	/
COc1ccccc1C(c1nnnn1CC1CCCO1)N1CCC(C(N)=O)CC1 (centres undefined)	3%	-18%	3%	-2%	-100*	-7
Cc1c2cc(O)c(=O)cc-2oc2cc(O)c(O)cc12	?	?	?	0%	-3	1
CC1=CC[C@@]23CCCN2C(=O)CCC[C@H]3C1	0%[0.00818 µM]	-6%	-12%[120 µM]	3%[181 µM]	/	4
CCOC(=O)c1ccc(-n2c(C)nc3c(cnn3-c3ccccc3Cl)c2=O)cc1	-6%	-3%	?	-6%	-113*	-5
CC(C)C[C@@H](NC(=O)OCC1c2ccccc2-c2ccccc21)C(=O)O	-1%	-4%	13µM*	-2%	/	0
O=C(c1cnn2c(C(F)(F)F)cc(-c3ccccc3)nc12)N1CCOCC1	-6%	?	4%	-6%	?	1
SMILES	ALOX12 inhib	HPGD block	ALDH1A1 block	aGal spleen mod	PNC inhibitor	GLA inh pH 4.5
O=S(=O)(c1ccccc1)c1nc(-c2ccco2)oc1N1CCOCC1	-3%	-3%	7%	3%	7	2
c1ccc2c(N3CCOCC3)nc(-c3ccoc3)nc2c1	/	/	?	8%	/	/
CCN1CCN(C(=S)c2ccc([N+](=O)[O-])cc2)CC1	-3%	25µM*	?	-7%	11	2
COc1ccc(C(C)=O)cc1COC(=O)c1ccc(OCc2c(C)noc2C)cc1	-7%	-12%	7.9µM*	3%	45	3
COc1cccc2c1NC(C(=O)O)C1CC=CC21 (centres undefined)	-1%	?	8.9µM*	-2%	-10	-18
O=C(CSCc1ccc([N+](=O)[O-])cc1)NC1CCCCCC1	/	/	25µM*	-3%	/	2
Cc1cc2oc(=O)cc(-c3ccccc3)c2c(C)c1-c1ccc(F)c(Cl)c1	-1%[0.00818 µM]	-2%	5%	3%[119 µM]	/	-8
O=C(Nc1nnc(-c2ccco2)o1)c1cccc(N2C(=O)CCC2=O)c1	/	/	28µM*	-10%	/	1
CCn1c(C)nc2cc(C(=O)NNC(=O)CCC3CCCCC3)ccc21	3%	-7%	?	-1%	-7	3
O=C(NC(=S)N1CCCc2ccccc21)c1ccc([N+](=O)[O-])cc1	-5%	-20%	11µM*	3%	?	-6
Cc1ccc(/C(O)=C2/C(=O)C(=O)N(CCN3CCOCC3)C2c2cccnc2)cc1 (centres undefined)	7%	-20%	?	-2%	1	3
COc1ccc(OC)c(/C=C2/Sc3ccccc3C2=O)c1	/	/	?	3%	/	-14
O=C(NCCc1ccccc1)C1CCN(C(=O)NCc2ccccc2)CC1	5%	0%	-2%	4%	-2	2
COc1ccc(NC(=O)C2C3C=CC(C3)C2C(=O)NCc2ccco2)cc1 (centres undefined)	-1%	25µM*	-15%	4%	11	5
c1ccc(Nc2nc(N3CCNCC3)nc(N3CCOCC3)n2)cc1	3%	-3%	-10%	-4%	-100*	5
CC(C)OC(=O)c1ccc(NC(=O)Cn2c(-c3nonc3N)nc3ccccc32)cc1	3%	-6%	22µM*	-6%	0	2
O=C(/C=C/c1ccc2c(c1)OCO2)c1cccs1	-25%	?	?	14%	/	-11
C/C=C/Cn1c(SCc2ccc(C)cc2)nc2c1c(=O)[nH]c(=O)n2C	0%	14µM*	?	-15%	?	-2
O=C(c1ccc(-n2c(SCc3cc(F)ccc3F)nc3ccccc3c2=O)cc1)N1CCOCC1	0%	-12%	35µM*	2%	22	-11
Cc1c(O)nc(SC2CC(=O)N(c3ccccc3)C2=O)[nH]c1=O (centres undefined)	2%	-14%	?	4%	30	6
O=c1cc(-c2ccccc2Cl)oc2cc(O)cc(O)c12	-6%	18µM*	?	3%	-15	7
O=C(NCCN1CCOCC1)c1ccc2c(c1)N(Cc1cccc(F)c1)C(=O)c1ccccc1S2	/	/	28µM*	7%	/	-8
Cc1cc(/C=C/c2ccc3cc(N(C)C)ccc3[n+]2C)c(C)n1-c1ccccc1	-6%	-13%	-9%	2%	/	-7
Cn1c(=S)n(C)c2ccccc21	/	/	8%	6%	/	/

High-throughput results (PubChem)
